Peg3 imprint = genomic imprint erasure induction | mouse ES Peg3-LacZ reporter, beta-gal luminescence, 40 h | Potency, µM (top dose mostly 60.7 µM), usual class: activators | 0.02% of 110,000 active
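Imprint erasure is scored as LacZ activity from the silenced maternal Peg3 allele in feeder-free female ES cells cultured 40 h with LIF. Luminescence is normalized to in-plate negative controls and fitted to the Hill equation.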
p53ts 39C kill = kills p53ts cells at the nonpermissive temperature | Potency, µM (top dose mostly 46.1 µM), hits mostly cytotoxic | H1299-p53A138V viability at 39C, ATP luminescence, 24 h | AID 902 | 1.5% of 130,000 active; note: nearly all actives have a fitted effect of over 55% in size
p53ts 32C kill = p53ts cell cytotoxicity, permissive temperature. Potency, µM (doses to about 46.1 µM), usual class: cytotoxic. H1299-p53A138V at 32C, ATP luminescence viability, 24 h. AID 924. 0.93% of 130,000 active; note: nearly all actives have a fitted effect of over 55% in size
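H1299-p53 A138V cells (temperature-sensitive p53) exposed 24 h to up to 46 uM compound at 32C, where p53 is wild-type in conformation. Viability read as ATP luminescence and normalised to DMSO and 100 uM tamoxifen. AC50 fitted with the Hill equation.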
IkB sig inh = suppresses IkB signaling in ABC-DLBCL reporter cells | ABC-DLBCL IkBa-CBG/CBR dual luciferase ratio, 4 h; response scale: scaled: untreated 0%, proteasome inhibitor 100% | Potency, µM (titrated, usually from 57.1 µM) | 0.04% of 110,000 active | AID 445; active = well fitted curve in the direction sought with a large enough effect in the signal ratio, not every such curve was filed as active; inconclusive = small, poorly fitted or top-dose-only effect, or a change in a side signal; the % refers to the signal ratio;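 note: the direction sought is a rising ratio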
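Curves were fitted separately to fusion (green), unfused (red) and ratio luminescence, then classed by r2, magnitude and activity. Cells: OCI-Ly3, 4 h compound plus doxycycline at 37C; 10 uM MG-132 defined full response.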
Numbers stand for hits; i = inactive; ? = inconclusive; nt = no result shown; [ ] = dose if it differs, or a comment. Rows were chosen to be rich in hits. Some 1.8% of all compounds tested hit in one or more screens of this group. Unless noted, calls come from the whole dose curve; as a rule, active = well fitted curve in the direction sought with a large enough effect; inconclusive = small, poorly fitted or top-dose-only effect, or another doubt; inactive = no such curve, though single readings can be large; an effect the other way counts as inactive or inconclusive.

SMILES | Peg3 imprint | p53ts 39C kill | p53ts 32C kill | IkB sig inh
CCc1nc(-c2cc(S(=O)(=O)N3CCN(c4ccccc4F)CC3)ccc2OC)no1 | i[10.9 µM] | i | i | i
CC1(C)COCN1S(=O)(=O)c1ccc(C(=O)Nc2nnc(-c3ccc(Cl)s3)o2)cc1 | i | 7.9µM | ? | i
O=Nc1c(-c2c(O)[nH]c3ccccc23)[nH]c2ccccc12 | i | 25.1µM | 25.1µM | ?
COc1ccc(-c2n[nH]c(C)c2-c2ccc(Cl)cc2)c(O)c1OC | i | ? | 13µM | ?
CC(C)(C)c1ccc(S(=O)(=O)N2CCN(CCC#N)CC2)cc1 | i | i | i | i
Cc1ccc(C)c(N2CCN(CCCNC(=O)c3cnn(-c4ccc(F)cc4)c3C3CCN(C(=O)OC(C)(C)C)CC3)CC2)c1 | i[10.9 µM] | 25µM | ? | ?
c1ccc(-c2nc3nonc3nc2-c2ccccc2)cc1 | i | 12.6µM | ? | i
O=S1(=O)N=C(Nc2nc3c(s2)CCCC3)c2ccccc21 | i | 3.98µM | 5.01µM | ?
O=C(Nc1noc2ccccc12)c1ccc(F)cc1 | i[10.9 µM] | ? | 10µM | i
O=C(Nc1ccc(N2CCCCC2)cc1)c1ccc(F)cc1 | i | ? | 7.9µM | i
Cc1ccc(CNC(=O)CN2Cc3ccccc3C2=O)cc1 | nt | nt | i | nt
COc1ccc(NC(=O)CSc2nnc3scc(-c4ccc(Cl)cc4)n23)cc1 | i[10.9 µM] | 12.6µM | ? | ?
O=C(CSc1c2c(nc3ccc(Cl)cc13)CCCC2)N1CCN(C(=O)c2ccco2)CC1 | i | 6.31µM | ? | ?
CCc1ccc(NC(=O)c2ccc3c(=O)n4nc(Nc5ccccc5C)sc4nc3c2)cc1 | i[10.9 µM] | ? | 12.6µM | ?
CCCCCn1c(=O)[nH]c2cc(C(=O)N3CCN(c4cccc(Cl)c4)CC3)ccc2c1=O | i[10.9 µM] | i | i | ?
CCCCN(C)c1ncnc2c1cnn2-c1cccc(Cl)c1 | i[10.9 µM] | 16µM | ? | i
COc1cccc(C2=CC(c3ccccc3F)n3c(nc4ccccc43)N2)c1 (stereo not given) | i[10.9 µM] | 10µM | 15.8µM | ?
CCOC(=O)c1cccc(NC(=O)CCSCCc2ccccn2)c1 | i[10.9 µM] | i | i | i
Cc1cc(C(=O)Nc2ccc3c(c2)OCCO3)co1 | nt | 15.8µM | 10µM | nt
CCc1ccc(OCC(=O)Nc2ccc3c(c2)c2ccccc2n3CC)cc1 | i[10.9 µM] | ? | ? | i
COc1ccccc1N1CCN(Cc2cc(Br)c(O)c3ncccc23)CC1 | i | 15.8µM | i | ?
COCc1cc(C)nc2sc3c(c12)NC(c1ccc(O)cc1)N(c1ccc(C)cc1)C3=O (stereo not given) | i[10.9 µM] | i | i | ?
Cc1ccccc1NC(=O)CSc1nc2ccccc2c2nc(CCn3c(C)nc4ccccc43)nn12 | i[10.9 µM] | i | i | i
Cc1ccc(OCC(O)Cn2c(=N)n(CCN3CCCCC3)c3ccccc32)cc1 (stereo not given) | i | 13µM | i | ?
C[C@@H](/C=C\c1cccc(Oc2ccc(F)cc2)c1)N(O)C(N)=O | i | 32µM | 32µM | ?
SMILES | Peg3 imprint | p53ts 39C kill | p53ts 32C kill | IkB sig inh
COc1cc(NC(=O)c2ccccc2)cc(OC)c1 | i | i | i | i
C[C@H]1[C@H](C)CC[C@@]2(C(=O)O)CC[C@]3(C)C(=CC[C@H]4[C@@]5(C)C[C@@H](O)[C@H](O)[C@@](C)(CO)[C@@H]5CC[C@@]43C)[C@@H]12 | nt | nt | nt | i[11.4 µM]
Nn1c(COc2ccccc2)nnc1SCc1cc(=O)[nH]c2ccccc12 | i | i | i | i
CCOc1ccccc1NC(=O)c1ccc(NC(=O)c2ccco2)cc1 | nt | i | i | nt
COc1ccc(NC(=O)C(=O)NCC(c2cccnc2)N2CCc3ccccc3C2)cc1 (stereo not given) | i[10.9 µM] | 10µM | ? | i
COc1ccc(C)cc1NC(=O)C(Cc1ccccc1)NS(=O)(=O)c1cccs1 (stereo not given) | i[10.9 µM] | i | i | i
Cc1ccc(-n2c(C)cc(C3N=C(N)Nc4nc5ccccc5n43)c2C)c(C)c1 (stereo not given) | i | 20µM | ? | ?
COCc1cc(=O)n2c(-c3ccc(C)cc3)n[nH]c2n1 | i | 10µM | 10µM | ?
Cc1cc2nc(-c3ccc(SCC(=O)N4CCOCC4)nc3)[nH]c2cc1C | i | 7.9µM | 6.3µM | ?
O=S(=O)(c1cccc(C(F)(F)F)c1)n1c(/C=C/c2ccccc2)nc2ccccc21 | i[10.9 µM] | 13µM | 13µM | i
CC[C@@H]1Cn2c(c3nc(-c4cc(Cl)cc(Cl)c4Cl)nc-3n(C)c2=O)N1 | i | nt | nt | nt
O=C(Nc1cccc(Cl)c1)c1cc(-c2ccc3c(c2)OCCO3)on1 | i[10.9 µM] | 4µM | ? | ?
CN(c1ccccc1)S(=O)(=O)c1nnc(NC(=O)C2CCCCC2)s1 | i[10.9 µM] | 16µM | 7.9µM | i
COc1ccc(N2CCN(C(=O)C3CCN(S(=O)(=O)c4cn(C)cn4)CC3)CC2)cc1 | i[10.9 µM] | i | i | i
Cc1ccc(-n2ncc3c(N(C)C)ncnc32)cc1Cl | i[10.9 µM] | 7.9µM | ? | i
COCCCNC(=O)c1ccc(C)c(-n2c(C)nc3cccnc32)c1 | i[10.9 µM] | i | i | i
CN(C(=O)c1cc2c(=O)oc3ccccc3c2s1)c1ccc(F)cc1 | i[10.9 µM] | i | i | i
Cc1ccc2nc(-c3cccnc3)c(Nc3ccc(C(C)C)cc3)n2c1 | i[10.9 µM] | i | i | i
CCCCC(CC)CN=C(N)NC(N)=NCCCCCCN=C(N)NC(N)=NCC(CC)CCCC (stereo not given) | i | ? | 16µM | nt
CCOc1ccc(OCC)c(NC(=O)c2cnc3c(-c4ccccc4)c(C)nn3c2C)c1 | i[10.9 µM] | ? | i | ?

Screens deposited in PubChem by National Center for Advancing Translational Sciences (NCATS).
